# Results as given in PubChem BioAssay AID620 (Sanford-Burnham Center for Chemical Genomics, 2007).
# Out of some 87,000 compounds screened, about 360 (0.41%) were called active. Many of the other results were omitted from the sample, so actives are more common in it than they were. Values without a mark were called inactive. Cut-off read from the data, not from the text of the source: active = cytotoxicity above about 50%; inactive = the rest.
# Test: HT1080 cell viability loss – fluorescence readout (AID 620);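 note: cells exposed to compound overnight then 4 h with Alamar Blue; 0% = vehicle DMSO and 100% = killing control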
# Conditions: at 10 µM, hits give high values
row,Structure (SMILES),cytotoxicity
1,Cc1ccc(NC(=O)c2oc3c(c2C)C(=O)CC(C)(C)C3)cc1,-0.8%
2,COc1ccc(-c2cc(N)n(S(=O)(=O)c3c(F)c(F)c(F)c(F)c3F)n2)cc1OC,59.5% (active)
3,Cc1cc(NC(=O)CSc2nnc(-c3cccnc3)n2C)no1,-4.9%
4,COc1ccc([C@@H]2Sc3ccccc3N(CCN(C)C)C(=O)[C@@H]2OC(C)=O)cc1,31.1%
5,O=C(CN1CCN(c2ccccn2)CC1)N1c2ccccc2Sc2ccc(C(F)(F)F)cc21,6.6%
6,COc1cc(/C=N/Nc2nc3ccccc3o2)cc(OC)c1O,17.8%
7,COc1cc(C)c(Cl)cc1S(=O)(=O)n1cnc(C)c1,-1.4%
8,C=CCN=C(NC#N)SCCc1ccccc1,-4.6%
9,Cc1cc(C)c2nc(SCC(=O)N3CCCCC3)c(C#N)cc2c1,-0.9%
10,COc1ccc(OC)c(N2CC(O)=C(c3nc4ccccc4s3)C2=N)c1,-5.7%
11,CCCc1cc(=O)[nH]c(SCC(=O)C(C)(C)C)n1,-8.7%
12,Cc1cc(C)c(C)c(S(=O)(=O)NCC(=O)N2CCCC2)c1C,6.8%
13,O=C(O)CNc1nc(-c2ccccc2)nc2ccccc12,-10.9%
14,CN(C)c1ccc(-c2nn3c(-c4ccncc4)nnc3s2)cc1,0.5%
15,CCOc1ccccc1C(=O)N1CCN(c2cccc(Cl)c2)CC1,50.8% (active)
16,COc1ccccc1OCCCn1cc(C#N)c2ccccc21,76.4% (active)
17,CCn1ncc(C2=NOC(C(=O)NCCc3ccccc3)C2)c1C (configuration not stated),4.4%
18,COc1ccc(C(=O)N2CCN(c3cccc(Cl)c3)CC2)c(OC)c1,15.6%
19,COc1ccc2nc(NC(=O)c3cccc(OCc4c(C)noc4C)c3)sc2c1,57.3% (active)
20,O=C1OC(Nc2nccs2)c2ccccc21 (configuration not stated),19.8%
21,CCc1cn([C@H]2C[C@H](O)[C@@H](CO)O2)c(=O)[nH]c1=O,-0.3%
22,COc1cc(OC)cc(-n2nnnc2SCC(=O)N2CCCC2)c1,-5.2%
23,COCCNC(=O)COC(=O)/C=C/c1c(C)nn(Cc2ccc(Cl)cc2Cl)c1Cl,5.2%
24,COc1ccc(CCN/C=C2/CC(=O)NC2=O)cc1OC,0.2%
25,CC(CN1CCCCC1)OC(=O)Cc1ccc(Cl)cc1 (configuration not stated),-6.9%
26,CN1CCN(CCCN2c3ccccc3Sc3ccc(C(F)(F)F)cc32)CC1,7.7%
27,c1ccc(-c2cc(-c3nc(-c4ccccn4)no3)c3ccccc3n2)cc1,-10.1%
